For part of these data: Measured potencies and affinities stand elsewhere. Activity calls are given as the source filed them. Unless noted, the rule behind the calls is not given here.
How the values were obtained:
[1] = antimalarial activity against Dd2 strain (AID 2302;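 active = growth inhibition above 50% at the single 2 µM test dose, taken to imply half-maximal potency below 2 µM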;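 note: 0% = DMSO untreated growth and 100% = chloroquine plus artemisinin killed control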); conditions: P. falciparum Dd2 in RBCs, LDH growth readout, 72 h; at 2 µM; hits give high values
[2] = HepG2 cytotoxicity, primary screen, cytotoxicity control for P. falciparum antimalarial project, cell-based, ATP luminescence (AID 2303;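 active = inhibition above 50%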;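 note: 0% = DMSO wells and 100% = digitonin-killed cells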); conditions: HepG2 viability, 24-48 h, at 10 µM, hits give high values
[3] = target: L-lactate dehydrogenase (Plasmodium falciparum (isolate CDC / Honduras)) (UniProt Q27743); assay: PfLDH activity inhibition – cell lysate, 3D7 strain, counter-screen for P. falciparum growth inhibition project (AID 2304);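 note: 0% = vehicle and 100% = reference inhibitor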; conditions: P. falciparum 3D7 crude extract, LDH APAD/NBT absorbance; at 2 µM; hits give high values
[4] = inhibition of 3D7 malaria parasite growth – strain 3D7 (AID 2306);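 note: 0% = DMSO wells and 100% = chloroquine plus artemisinin control wells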; conditions: P. falciparum 3D7 erythrocytic growth, LDH absorbance, 72 h; at 2 µM; hits give high values
[5] = target: Calcium-dependent protein kinase 1 (Plasmodium falciparum (isolate 3D7)) (UniProt P62344); assay: PfCDPK1 kinase inhibitors, biochemical, TCAMS library (AID 1159585; cut-off not given, nearly all actives have IC50 up to about 0.98 µM;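 note: inhibitors leave more ATP so luminescence rises with inhibition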); conditions: recombinant PfCDPK1, Kinase-Glo ATP depletion luminescence
[6] = target: Plasmodium falciparum protein kinase 6 (PK6, PF3D7_1337100) (UniProt Q8IDW1); assay: PfPK6 kinase inhibitors, biochemical, TCAMS library (AID 1159586); conditions: recombinant PfPK6, Kinase-Glo ATP depletion luminescence
[7] = target: Protein kinase 7 (PK7), Plasmodium falciparum 3D7 (PF3D7_0213400) (UniProt Q7YTF7); assay: inhibition of Plasmodium PK7 catalytic activity – biochemical, TCAMS antimalarial set, Kinase-Glo luminescence (AID 1159587); conditions: recombinant PfPK7, Kinase-Glo ATP depletion luminescence
[8] = target: Calcium-dependent protein kinase 4 (Plasmodium falciparum (isolate 3D7)) (UniProt Q8IBS5); assay: PfCDPK4 kinase inhibitors, biochemical, TCAMS library (AID 1159588; cut-off not given, nearly all actives have IC50 up to about 0.91 µM); conditions: recombinant PfCDPK4, Kinase-Glo ATP depletion luminescence
Sequence of Calcium-dependent protein kinase 4 (Plasmodium falciparum (isolate 3D7)) (Q8IBS5 whole entry, looked up): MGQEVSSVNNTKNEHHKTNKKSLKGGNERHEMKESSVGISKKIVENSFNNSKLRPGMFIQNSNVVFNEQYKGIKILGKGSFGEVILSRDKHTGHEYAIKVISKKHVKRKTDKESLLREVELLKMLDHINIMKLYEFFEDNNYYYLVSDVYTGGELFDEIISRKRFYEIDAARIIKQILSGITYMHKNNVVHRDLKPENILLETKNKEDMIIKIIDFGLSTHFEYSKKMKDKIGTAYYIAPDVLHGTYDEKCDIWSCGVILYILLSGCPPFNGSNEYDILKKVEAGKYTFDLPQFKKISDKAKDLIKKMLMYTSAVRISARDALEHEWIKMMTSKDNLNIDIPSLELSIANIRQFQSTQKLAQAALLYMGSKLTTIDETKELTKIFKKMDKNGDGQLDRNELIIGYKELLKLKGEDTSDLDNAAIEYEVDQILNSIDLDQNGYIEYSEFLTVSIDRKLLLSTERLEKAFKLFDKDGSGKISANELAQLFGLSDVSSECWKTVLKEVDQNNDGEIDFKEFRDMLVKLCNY

Sequence of Calcium-dependent protein kinase 1 (Plasmodium falciparum (isolate 3D7)) (P62344 whole entry, looked up): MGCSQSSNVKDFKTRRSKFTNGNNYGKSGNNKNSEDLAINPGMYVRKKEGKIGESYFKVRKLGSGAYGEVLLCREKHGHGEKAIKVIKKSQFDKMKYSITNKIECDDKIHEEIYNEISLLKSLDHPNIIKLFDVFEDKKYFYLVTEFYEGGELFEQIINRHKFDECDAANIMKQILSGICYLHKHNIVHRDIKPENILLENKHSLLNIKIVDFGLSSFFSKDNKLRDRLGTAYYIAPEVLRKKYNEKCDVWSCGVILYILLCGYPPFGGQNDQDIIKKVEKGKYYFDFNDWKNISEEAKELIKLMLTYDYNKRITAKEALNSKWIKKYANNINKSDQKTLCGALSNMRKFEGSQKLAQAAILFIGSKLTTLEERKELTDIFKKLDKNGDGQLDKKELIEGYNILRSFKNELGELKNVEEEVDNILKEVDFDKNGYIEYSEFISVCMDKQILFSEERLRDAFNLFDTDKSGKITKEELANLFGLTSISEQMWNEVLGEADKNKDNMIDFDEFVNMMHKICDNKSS
Sequence of Plasmodium falciparum protein kinase 6 (PK6, PF3D7_1337100) (Q8IDW1 1-305): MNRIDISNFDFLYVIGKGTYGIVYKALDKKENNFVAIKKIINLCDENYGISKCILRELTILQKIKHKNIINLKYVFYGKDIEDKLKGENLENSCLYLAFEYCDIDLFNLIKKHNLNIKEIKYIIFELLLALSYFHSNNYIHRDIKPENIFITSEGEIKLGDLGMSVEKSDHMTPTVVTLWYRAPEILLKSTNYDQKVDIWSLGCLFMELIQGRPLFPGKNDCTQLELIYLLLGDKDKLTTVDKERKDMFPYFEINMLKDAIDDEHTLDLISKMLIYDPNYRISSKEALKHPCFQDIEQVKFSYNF
Sequence of L-lactate dehydrogenase (Plasmodium falciparum (isolate CDC / Honduras)) (Q27743 whole entry, looked up): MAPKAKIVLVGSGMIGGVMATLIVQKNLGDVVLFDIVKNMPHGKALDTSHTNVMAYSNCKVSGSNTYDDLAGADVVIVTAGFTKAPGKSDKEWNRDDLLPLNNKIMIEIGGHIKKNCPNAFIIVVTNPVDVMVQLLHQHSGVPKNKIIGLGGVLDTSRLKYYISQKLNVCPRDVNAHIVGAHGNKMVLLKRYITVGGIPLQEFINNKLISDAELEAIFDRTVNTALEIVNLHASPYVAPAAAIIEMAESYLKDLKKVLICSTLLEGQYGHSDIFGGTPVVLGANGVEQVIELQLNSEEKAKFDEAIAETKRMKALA
Sequence of Protein kinase 7 (PK7), Plasmodium falciparum 3D7 (PF3D7_0213400) (Q7YTF7 1-343): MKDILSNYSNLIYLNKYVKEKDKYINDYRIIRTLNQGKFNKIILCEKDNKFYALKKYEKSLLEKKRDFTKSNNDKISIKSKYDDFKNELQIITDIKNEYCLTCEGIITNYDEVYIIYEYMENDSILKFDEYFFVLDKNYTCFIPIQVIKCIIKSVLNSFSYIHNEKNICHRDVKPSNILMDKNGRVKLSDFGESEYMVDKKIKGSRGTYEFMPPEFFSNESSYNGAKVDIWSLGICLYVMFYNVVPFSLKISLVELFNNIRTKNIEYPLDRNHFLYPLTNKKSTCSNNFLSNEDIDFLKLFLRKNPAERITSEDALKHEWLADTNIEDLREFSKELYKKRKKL

O=S(=O)(c1ccccc1)n1ccc2cc(Nc3ncnc4cc(C#C[C@H]5CCCN5)sc34)ccc21
active: growth inhibition [1] 56% | inhibition [2] 50% | growth inhibition [4] 85%
inactive: inhibition [3] -3% | outcome [5] | outcome [6] | outcome [7] | outcome [8]

O[C@@H](c1ccccc1)[C@@H]1CN(CCC2C[C@@H]3CC[C@H]2C3)CC[C@@]1(O)c1ccccc1 (some centres undefined)
active: growth inhibition [1] 99% | growth inhibition [4] 97%
inactive: inhibition [2] -1% | inhibition [3] -2% | outcome [5] | outcome [6] | outcome [7] | outcome [8]

CCn1cc(-c2nc(-c3cc(OC)cc(OC)c3)no2)c(=O)c2ccccc21
active: growth inhibition [1] 77% | growth inhibition [4] 89%
inactive: inhibition [2] -7% | inhibition [3] 0% | outcome [5] | outcome [6] | outcome [7] | outcome [8]
